# Records with an inconclusive call do not appear. A number with no mark means an inactive call. Calls come from the whole dose curve; as a rule, active = well fitted activation curve with a large enough effect; inconclusive = small, poorly fitted or top-dose-only effect; inactive = no such curve, though single readings can be large or run the other way.
# Biological target: Rap guanine nucleotide exchange factor 4 (Homo sapiens) (UniProt Q8WZA2)
# Assay: Confirmatory qHTS for agonist of cAMP-regulated guanine nucleotide exchange factor 4 (EPAC2) (AID 1645884);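 note: nucleotide exchange releases bodipy-GDP from Rap1 and this lowers its fluorescence; nearly all actives have a fitted effect of over 65% in size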
# Settings: EPAC2 GEF activity, Rap1B-BODIPY-GDP fluorescence; series mostly up to 154 µM; activation: at the top concentration
# % is set by controls: 0 for no effect and ±100 for the full control effect.
# Chain of Rap guanine nucleotide exchange factor 4 (Homo sapiens) (Q8WZA2 whole entry, looked up): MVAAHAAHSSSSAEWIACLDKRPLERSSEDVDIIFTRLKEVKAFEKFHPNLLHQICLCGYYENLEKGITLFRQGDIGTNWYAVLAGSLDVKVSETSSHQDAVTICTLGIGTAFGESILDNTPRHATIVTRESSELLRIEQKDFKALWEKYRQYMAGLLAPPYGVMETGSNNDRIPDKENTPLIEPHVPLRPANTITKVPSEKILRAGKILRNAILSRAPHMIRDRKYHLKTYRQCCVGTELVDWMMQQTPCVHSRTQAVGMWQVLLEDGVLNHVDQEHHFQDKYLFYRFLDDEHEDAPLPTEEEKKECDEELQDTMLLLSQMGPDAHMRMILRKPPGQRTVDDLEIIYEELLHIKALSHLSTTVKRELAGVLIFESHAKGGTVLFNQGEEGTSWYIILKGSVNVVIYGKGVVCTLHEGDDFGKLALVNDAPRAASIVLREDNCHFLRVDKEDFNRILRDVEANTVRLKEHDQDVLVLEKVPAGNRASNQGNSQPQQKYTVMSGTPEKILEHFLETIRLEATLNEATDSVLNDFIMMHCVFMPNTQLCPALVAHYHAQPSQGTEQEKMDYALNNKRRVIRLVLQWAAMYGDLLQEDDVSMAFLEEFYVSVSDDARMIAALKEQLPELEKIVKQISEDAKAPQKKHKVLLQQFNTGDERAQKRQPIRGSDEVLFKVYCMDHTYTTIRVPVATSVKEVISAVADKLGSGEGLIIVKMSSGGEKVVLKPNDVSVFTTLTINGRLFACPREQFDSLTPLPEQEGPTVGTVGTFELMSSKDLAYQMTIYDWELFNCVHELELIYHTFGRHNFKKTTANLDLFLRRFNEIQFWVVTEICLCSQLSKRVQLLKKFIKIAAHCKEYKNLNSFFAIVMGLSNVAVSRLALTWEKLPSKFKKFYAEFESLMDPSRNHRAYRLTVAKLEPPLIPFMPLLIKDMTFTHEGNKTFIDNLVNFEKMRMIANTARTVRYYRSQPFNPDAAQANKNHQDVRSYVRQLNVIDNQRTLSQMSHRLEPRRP
row,SMILES,activation
1,COc1ccc(NC(=O)Cn2c(SCc3cc(C)ccc3C)nc3ccncc32)c(OC)c1OC,"-3.73% [at 83.8 µM, percent relative to cAMP agonist control]"
2,CCC(C(=O)Nc1cc(OC)ccc1OC)n1nc(-c2ccccc2)c2c(c1=O)CCCC2 (centres undefined),"4.69% [at 83.8 µM, percent relative to cAMP agonist control]"
3,COc1ccc(C(C[N+](=O)[O-])c2c(C)cc3ccccn23)c(OC)c1 (centres undefined),"7.09% [at 17.1 µM, percent relative to cAMP agonist control]"
4,COCC(=O)Oc1c(Sc2ccc(C)cc2)c(C)nn1C(C)(C)C,"7.37% [at 83.8 µM, percent relative to cAMP agonist control]"
5,COc1ccc(C(=O)NC2CCCc3ccccc32)c(OC)c1OC (centres undefined),"0% [at 17.1 µM, percent relative to cAMP agonist control]"
6,CN(CC(=O)O)c1ccc(/C=C/c2ccnc3ccccc23)cc1,12.5%
7,CCOC(=O)c1c(C)[nH]c(CCC(=O)NCc2cccc(OC)c2)c1C,"-34.3% [at 83.8 µM, percent relative to cAMP agonist control]"
8,O=C(COC(=O)/C=C/c1cccc(C(F)(F)F)c1)NC(=O)NC1CCCC1,"4.78% [at 17.1 µM, percent relative to cAMP agonist control]"
9,COc1ccc(OC)c2c(/C=C/c3c(C)[nH]c4ccccc34)ccnc12,-1.64%
10,CCCCN(Cc1ccc(C(=O)N[C@H](C(=O)O)C(C)C)cc1)C(=O)C(c1ccccc1)c1ccccc1,"8.93% [at 17.1 µM, percent relative to cAMP agonist control]"
11,CN(C)c1ccc(/C=C/C=C/c2ccnc3ccccc23)cc1,5.98%
12,COc1ccc(-c2[nH]c(-c3ccc(SC)cc3)nc2SCC(=O)Nc2nccs2)cc1,-29%
13,O=C(Nc1ccccn1)c1cccc(S(=O)(=O)N2CCc3ccccc3C2)c1,11.5%
14,COc1cc(/C=N/NC(=O)c2ccccc2)ccc1O,9.89%
15,C1=Cc2ccccc2/C1=C\c1ccc2c(c1)OCO2,4.46%
16,COc1ccccc1CNC(=O)CSc1ccc(-c2cccs2)nn1,0%
17,COc1ccc(-c2nc3cc(C)ccc3cc2CN(C(=O)c2cccs2)C2CC2)cc1OC,8.75%
18,COc1ccccc1NC(=O)Nc1nc(CC(=O)Nc2ccc(N(C)C)cc2)cs1,"15.9% [at 17.1 µM, percent relative to cAMP agonist control]"
19,Cc1ccc2nc(N3C(=O)C(O)=C(C(=O)c4ccc(C)o4)C3c3cccc(O)c3)sc2c1 (centres undefined),-60.9%
20,Cc1nc(C)n(CC(=O)NCC2Cc3cc(-c4cccc(OC(F)(F)F)c4)ccc3O2)n1 (centres undefined),-13.5%

row,SMILES,activation
1,Cc1ccc(C2CC(=O)Oc3cc(C)cc(C)c32)cc1 (centres undefined),18.9%
2,CCCCN(C(=O)CSc1n[nH]c(-c2ccc(C)cc2)n1)c1c(N)n(CCCC)c(=O)[nH]c1=O,14.8%
3,O=C1C[C@H]2C=CCc3cccc(c32)CN1Cc1ccc(Cl)cc1,14.7%
4,NC(=O)C1CCN(C(=O)Nc2csc3ccccc23)CC1,9.98%
5,O=C(C[n+]1cccc2cc(Cl)ccc21)c1ccc(Br)cc1,17%
6,CCN(CCn1cccn1)Cc1c(C(=O)N2CCCCCCC2)nc2ccc(Cl)cn12,2%
7,CSCCC(NC(=O)c1ccc(Cl)cc1)C(=O)OCC(=O)N1CCCC1=O (centres undefined),"10.4% [at 17.1 µM, percent relative to cAMP agonist control]"
8,COc1ccccc1N1CCN(c2ccc3c(c2)S(=O)(=O)c2cccc(C(=O)NCC4CC4)c2C3=O)CC1,-1.02%
9,CC/C(=C/c1ccccc1OC)c1cc(-c2ccccc2)cc2oc3ccccc3c12,2.47%
10,Cc1cccc(Nc2c([N+](=O)[O-])c(=O)oc3ccccc23)c1,0%
11,Cc1ccc(S(=O)(=O)N2[C@@H](CO)CO[C@H]2CC(=O)c2ccc(F)cc2)cc1,27.8%
12,CC(C)CC1C(=O)N(Cc2cn(CCC3OCCCO3)nn2)CCS(=O)(=O)N1Cc1ccc(-c2ccc(F)cc2)cc1 (centres undefined),14%
13,COC(=O)C(Cc1ccc(O)cc1)NC(=O)CCc1nc2ccccc2s1 (centres undefined),4.46%
14,O=C(CCCC(=O)Nc1cccnc1)Nc1cccnc1,19.5%
15,CCOC(=O)[C@H](CCc1ccccc1)N[C@@H](C)C(=O)N1[C@@H](C(=O)O)C[C@@H]2CCC[C@@H]21,"14.7% [at 83.8 µM, percent relative to cAMP agonist control]"
16,Cc1nc2ccccc2c(=O)n1/N=C/c1ccccc1O,"1.94% [at 17.1 µM, percent relative to cAMP agonist control]"
17,CC[C@H]1c2[nH]c3ccc(C(C)C)cc3c2[C@@H]2CCN3C(=O)CCC[C@H]1[C@H]23,-4.56%
18,CCCCCCc1ccc(N2C[C@H](Cc3ccccc3)[C@@H](CC(=O)Nc3ccccc3)C2=O)cc1,15.1%
19,CC(C(=O)Nc1ccccc1C(F)(F)F)n1nc(-c2ccccc2)c2c(c1=O)CCCC2 (centres undefined),"-35.1% [at 83.8 µM, percent relative to cAMP agonist control]"

# Source: PubChem BioAssay (NCATS)
